Bioassay records deposited in PubChem by The Scripps Research Institute Molecular Screening Center.
CHRM1 PAM: positive allosteric modulators of human M1 muscarinic receptor | AID 588819 | CHO-K1 hM1, Fluo-8 calcium fluorescence, ACh EC20; 0% = ACh EC20, 100% = maximal ACh | activation, % at 3 µM | 360,000 tested, 0.088% active; in the data active means activation above about 19%, passing the limit was not always enough
Target sequence (P11229 whole entry, looked up): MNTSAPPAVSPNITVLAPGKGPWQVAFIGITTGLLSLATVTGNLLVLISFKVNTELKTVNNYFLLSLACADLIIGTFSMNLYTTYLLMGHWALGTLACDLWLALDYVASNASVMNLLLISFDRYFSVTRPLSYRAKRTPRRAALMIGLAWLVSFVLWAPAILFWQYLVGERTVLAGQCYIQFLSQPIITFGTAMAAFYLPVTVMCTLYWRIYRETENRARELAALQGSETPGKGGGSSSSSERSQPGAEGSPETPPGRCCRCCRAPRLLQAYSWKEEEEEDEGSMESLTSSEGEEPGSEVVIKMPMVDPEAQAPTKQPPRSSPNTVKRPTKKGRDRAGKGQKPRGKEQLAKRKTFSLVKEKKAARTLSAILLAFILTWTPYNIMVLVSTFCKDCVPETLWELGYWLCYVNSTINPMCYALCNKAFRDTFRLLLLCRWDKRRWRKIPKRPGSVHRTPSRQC
CHO-K1 Ca PAM: nonselective activator or artifact in parental CHO-K1 calcium assay; ATP EC20, Fluo-8 calcium fluorescence; 0% at ATP EC20, 100% at ATP max; activation, % at 3 µM; 360,000 tested, 0.02% active;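 active means activation above the run cutoff, the mean activation of all test compounds plus 3 SD, cut at about 40% in these data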;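 further: peak over basal fluorescence ratio in a 140 s read after ATP addition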
CHRM1 agonist: activates human CHRM1 receptor; CHO-K1 hM1, Fluo-8 calcium fluorescence, agonist mode; 0% DMSO, 100% acetylcholine EC100; activation, % at 3 µM; 360,000 tested, 0.33% active; AID 588814;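 active means activation above the run's mean compound activation plus 3 SD, cut at about 16% in these data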;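 further: peak over basal fluorescence ratio within a 140 s kinetic read after compound addition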
M1 ag parental: M1 agonist counterscreen hit in parental CHO-K1 cells | 360,000 tested, 0.48% active | activation, % at 3 µM | AID 602248 | Fluo-8 calcium fluorescence; scaled to maximal ATP response, vehicle zero; in the data active means activation above about 15%;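 further: untransfected CHO-K1 host cells lacking M1 receptor as counterscreen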
CHO-K1 Ca antag: nonselective inhibitor or artifact in parental CHO-K1 cells. ATP-induced calcium, Fluo-8 fluorescence. inhibition, % at 3 µM. 360,000 tested, 0.6% active. AID 602250;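 active means inhibition above a per-plate cutoff, the plate's mean sample inhibition plus 3 SD, cut at about 24% in these data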
CHRM1 antagonist: blocks human M1 muscarinic receptor; P11229; CHO-K1 hM1, Fluo-8 calcium fluorescence, ACh EC80 antagonist; inhibition, % at 3 µM; 360,000 tested, 1.3% active; AID 588852;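 active means percent inhibition above its own plate's cutoff, namely the mean of that plate's compound wells plus 3 SD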;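 further: peak over basal fluorescence ratio during 140 s after agonist addition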
Large screens that a line does not name were inactive. Compounds with a hit are over-represented: about 2.3% of the library has one in this group of screens.

O=C(C[n+]1ccccc1)c1ccc(-c2ccccc2)cc1	CHRM1 antagonist 40
CCCC(=O)NC(=S)Nc1ccc(NC(=O)c2cccs2)cc1	none
CC(C)CNC(=O)C(=O)Nc1cc2c3c(c1)C(C)C(=O)N3CCC2 (stereo not drawn)	none
CSc1cccc(NS(=O)(=O)c2cc(Br)cnc2N)c1	CHRM1 antagonist 63
O=C1C=CC(c2c[nH]c3ccccc23)CC1 (stereo not drawn)	none (no result: CHRM1 PAM, CHRM1 agonist, CHRM1 antagonist)
O=C(Nc1nnc(-c2ccc3c(c2)CCCC3)o1)c1ccccc1Cl	none
CCOC(=O)CN(C(=O)c1snc(C(N)=O)c1N)C(C(=O)NCCC(C)C)c1ccc(C)cc1 (stereo not drawn)	none
O=C(Nc1ccc(OC(=O)c2ccco2)cc1)c1ccco1	CHO-K1 Ca antag 28
O=C(Nc1ccc(Br)cc1)c1cccc(S(=O)(=O)Nc2cnc3ccccc3c2)c1	none
CC(=O)c1ccc(NC(=O)CN2C(=O)/C(=C/C=C/c3ccccc3)SC2=S)cc1	none
Cc1ccccc1CN(C)CCc1ccccn1	none
COc1ccc(NC(=O)Nc2cc(C)cc(C)c2)cn1	none
CC(C)Cn1c(SCC(=O)Nc2ccc3[nH]c(=O)[nH]c3c2)nc2ccccc2c1=O	none
COc1cccc(-n2c(SCC(=O)NC3CC3)nc3ccccc3c2=O)c1	none
CN(C)Cc1ccccc1C(O)(c1ccccc1)c1ccccc1	none
CCOC(=O)C1=CC[C@@H](c2ccccc2)N(S(=O)(=O)c2ccc(C)cc2)[C@H]1C=C(C)C	none
CCCCNc1c(-c2cccc(-c3ccc(OC)cc3)c2)nc2cc(C)ccn12	CHRM1 antagonist 62
CCc1ccccc1-n1nnnc1SCC(=O)Nc1cc(C)on1	none
CC(C)N(CC#CCC1(O)c2ccccc2-c2ccccc21)CCO	none
CC1CCCN(CCCNC(=O)C2CCCN(c3ncnc4c3nc3n4CCCCC3)C2)C1 (stereo not drawn)	none
COc1ccc(/C=N/NC(=O)c2nc(-c3ccccc3)cc(-c3ccccc3)n2)cc1	none
CC(C)c1ccc(/C=C2\SC(=O)N(CC(=O)NC3C=CS(=O)(=O)C3)C2=O)cc1 (stereo not drawn)	CHRM1 antagonist 43.4
CC(C)CN(C(=O)COc1ccc(Br)cc1C=O)C1CCS(=O)(=O)C1 (stereo not drawn)	none
CC(C)c1ccc(Nc2n[nH]c(=S)s2)cc1	CHO-K1 Ca antag 28
O=C(c1[nH]ncc1-c1cccc(Br)c1)C1CO1 (stereo not drawn)	none
CCCCCCNCC(=O)N1CCC(Cc2ccccc2)CC1	CHRM1 antagonist 31
N=c1sccn1CC(=O)Nc1cccc(S(N)(=O)=O)c1	CHRM1 antagonist 35.5
CCOC(=O)[C@@H]1[C@H]2COc3cc(OC)ccc3[C@H]2N2C(=O)N(c3ccc(C(F)(F)F)cc3)C(=O)[C@]12C	CHO-K1 Ca antag 33, CHRM1 antagonist 41
Cc1cc(C)n2nc(SCc3cccc(S(=O)(=O)N(C)C)c3)nc2n1	none
CCO[C@@H]1OC(C(=O)NCc2ccccc2)=C[C@H](c2ccc3c(c2)OCO3)[C@H]1CCCO	none
CCN(CC)S(=O)(=O)c1ccc(NC(=O)C2c3ccccc3Oc3ccccc32)cc1	CHRM1 agonist 20
CC(=O)NC(Cc1ccccc1)C(=O)Oc1ccc2ccccc2c1 (stereo not drawn)	none
COc1ccc(N=Cc2sc(O)c3ccccc23)cc1	CHRM1 agonist 30, CHRM1 antagonist 30
CN(C)S(=O)(=O)c1cccc(C(=O)NCC(=O)NC2CCN(Cc3ccccc3)CC2)c1	CHRM1 antagonist 34
c1ccc(-c2ccccc2OCCOCCN2CCOCC2)cc1	none
CC(NC(=O)COc1cccnc1[N+](=O)[O-])c1ccc(Cl)cc1 (stereo not drawn)	none
CCOC(=O)C1=C(C)N=c2sc(=Cc3cc(Cl)c(OCC(=O)O)c(Cl)c3)c(=O)n2C1c1cccc(OC)c1 (stereo not drawn)	none
COC(=O)c1cn(NC(=O)Cc2ccccc2Br)c(=O)c2ccccc12	none
Cc1cc(/C=N/NC(N)=S)c(C)n1-c1ccc(Cl)cc1	M1 ag parental 18
O=C(Nc1ccc(Br)c(C(F)(F)F)c1)c1ccc(C(F)(F)F)cc1	CHRM1 antagonist 63
CC1(C)CC(=O)C(C=NCCN2CCN(C3CC(=O)N(c4cccc(Br)c4)C3=O)CC2)=C(O)C1 (stereo not drawn)	none
Cc1cc(N)n(-c2ccc(S(=O)(=O)c3ccc(C(C)C)cc3)cc2)n1	none
CCOC(=O)N1CCN(C2=Nc3cccc4cccc2c34)CC1	CHRM1 antagonist 84
COc1cccc(N2CCN(c3ccc4nnc(CCC(=O)Nc5ccc(C)cn5)n4n3)CC2)c1	none
O=c1ccn([C@@H]2O[C@H](CNCc3ccc(-n4cccn4)cc3)[C@@H](O)[C@H]2O)c(=O)[nH]1	none
Cc1cc(C(=O)Nc2ccon2)ccc1[N+](=O)[O-]	M1 ag parental 21
Cc1c(C(=O)N2CCCC2)sc(NC(=O)c2ccc(Cl)cc2)c1C#N	CHO-K1 Ca antag 24
CN(C(=O)CCS(=O)(=O)c1cc2c(cc1Cl)NC(=O)CO2)C1CCCCC1	none
CCN(C(=O)CSc1nnnn1C)C1CCS(=O)(=O)C1 (stereo not drawn)	none
CCOc1ccc(NC(=O)c2ccc(CN3CCc4ccccc4C3)cc2)cc1	CHO-K1 Ca antag 27, CHRM1 antagonist 39
O=C1CSC(c2ccccc2Br)N1c1ccc(Cl)cn1 (stereo not drawn)	CHRM1 antagonist 58.7
CC(C)(C)c1cc(C(=O)NNC(=O)Nc2cccc(Cl)c2)n(Cc2ccccc2)n1	CHO-K1 Ca antag 29
COc1cc(C(=O)NCCOc2cc(C)ccc2C(C)C)cc(OC)c1OC	M1 ag parental 16
CCOC(=O)[C@]12CCCC=C1N(Cc1ccco1)C(=O)[C@H](CC(=O)NCc1ccccc1)C2	none (no result: CHRM1 PAM, CHRM1 agonist, CHRM1 antagonist)
COc1ccccc1C1=NOC(Cn2c(NCCCO)nc3c2c(=O)n(C)c(=O)n3C)C1 (stereo not drawn)	none
O=C(/C=C/c1cccs1)Nc1nccs1	none
Cc1ncc(CN2CCCC(C(=O)Nc3ccc(-c4cscn4)cc3)C2)cn1 (stereo not drawn)	none
COc1cc(C(=O)NCC(c2cccs2)N2CCOCC2)cc(OC)c1OC (stereo not drawn)	none
Cc1nc(SCC(=O)N2CCN(c3ccccn3)CC2)c(C#N)c(C)c1C	none
O=C(COc1ccc2ccc(=O)oc2c1)Nc1cccc(S(=O)(=O)N2CCCCC2)c1	M1 ag parental 17
Oc1ccccc1N=Cc1c(O)ccc2oc3c(c12)CCCC3	M1 ag parental 16
COc1cc(/C=C2\SC(=S)N(NS(=O)(=O)c3ccccc3)C2=O)ccc1O	M1 ag parental 16
Cc1ccccc1C(N)=O	none
CN(C)c1nccc(N(Cc2ccccc2)Cc2ccccc2)c1C#N	CHRM1 antagonist 55
